Experimental findings from PubChem BioAssay AID430 (Sanford-Burnham Center for Chemical Genomics, 2006) are described below.

Molecules are shown by their SMILES. In all, about 63,000 compounds went through this assay and about 1,100 (1.7%) were called active. Cut-off read from the data, not from the text of the source: active = cytotoxicity above about 50%; inactive = the rest. For the sample, actives were picked, then their nearest neighbours and some compounds at random. Potency and affinity values are given separately.

The assay is described as follows: HPDE-C7 pancreatic duct cell viability loss – fluorescence, HTS (AID 430).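 Note: cells exposed to compound for 48 hours before viability readout; 0% = vehicle and 100% = reference cytotoxic drug.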 As to conditions: HPDE-C7 pancreatic duct cells viability, at 10 µM, active compounds read high.
As for `CCOC(=O)c1ccc(OCC(=O)c2ccc(O)cc2O)cc1`, the cytotoxicity was -2.2% (inactive). Next, `Cc1cc(=O)[nH]c(N2CCN(C(c3ccccc3)c3ccccc3)CC2)n1`: -6% (inactive); `CC12CN3CC(C)(CN(C1)C3c1cc3ccccc3[nH]1)C2=O` (configuration not stated): 14.8% (inactive). As to `OCCNCC(O)Cn1ccc2ccccc21` (configuration not stated), the cytotoxicity was -15.1% (inactive).

As to `O=C(O)c1cccc(Cn2cc(Br)cn2)c1`, the cytotoxicity is -12.3% (inactive). Next, `O=C(CN1CCN(C(=O)c2ccco2)CC1)Nc1ccc2c(c1)OCCO2`: -13.8% (inactive); `O=C1NC(c2ccc3c(c2)OCO3)Nc2ccccc21` (configuration not stated): 10.6% (inactive). Then `CCOC(=O)C1=C(N)N(c2ccccc2Oc2ccccc2)C(=O)C1`, with 3.7% (inactive); and `CCOc1ccc(N(CC(=O)Nc2ccccc2C)S(=O)(=O)c2c(C)noc2C)cc1`, with 65.3% (active). Then `CC(C)NC(=O)CN(C)S(=O)(=O)c1ccc(F)cc1`, with 1.5% (inactive). Turning to `O=S(=O)(c1cccc(-c2nnc(SCc3ccc(Cl)cc3)o2)c1)N1CCCCC1`, the cytotoxicity was -2.9% (inactive). As for `CCN1CCN(c2ncc(C(=O)Nc3cc(Cl)c(OC)cc3OC)c3ccccc23)CC1`, the cytotoxicity is 16% (inactive). Turning to `Cc1cc(C)c2c(=O)n(CC(=O)NCCCN3CCN(c4ccccc4F)CC3)sc2n1`, the cytotoxicity is 88.5% (active). With `O=C(Nc1cccc2nsnc12)c1ccc2c(c1)OCCO2`, the cytotoxicity is -5.8% (inactive). Then `Cc1cc(Nc2ccccc2)nc(-c2ccccc2O)n1`, with -2.9% (inactive); and `CCN(CC)S(=O)(=O)c1ccc(NC(=O)COc2c(OC)cccc2OC)cc1`, with -2.7% (inactive); and `COc1ccc(-c2nnc(COc3ccc4ccccc4c3)o2)cc1OC`, with 4.4% (inactive). With `Cc1cccc(N2CCN(C(=O)C3CCCN(S(=O)(=O)c4c(C)noc4C)C3)CC2)c1C` (configuration not stated), the cytotoxicity was -2% (inactive). With `Clc1ccc(Cn2ncc3c(NCc4ccco4)ncnc32)c(Cl)c1`, the cytotoxicity is 51.5% (active). On to `Cc1ccc(SC/C(O)=C(\C#N)c2nc3ccccc3s2)cc1`, for which the cytotoxicity was 79.2% (active). Next, `O=C(NCCc1ccccc1)C1CCCN1C(=O)Nc1ccc(F)cc1` (configuration not stated): -11.3% (inactive); `COc1ccc(C(=O)Oc2ccc(C(C)=O)cc2)c(OC)c1`: 13.4% (inactive); `CCN(CCO)C(=O)C12CCC(C)(C(=O)C1)C2(C)C` (configuration not stated): 5.2% (inactive). Consider `CC(=O)c1cc2c(cc1NS(=O)(=O)c1ccc3c(c1)OCCO3)OCO2`, for which the cytotoxicity is 36.4% (inactive). Regarding `N#CC1=C(N)C(C#N)(C#N)[C@H](c2ccoc2)[C@H]2CN(Cc3ccccc3)CC=C12`, the cytotoxicity is 72% (active). As for `CCc1ccccc1NC(=O)CCc1nc(-c2ccc(C)cc2)no1`, the cytotoxicity is -5.6% (inactive). Then `CCN(Cc1cc2cc(C)ccc2[nH]c1=O)C(=O)c1cccc(OC)c1`, with 0.1% (inactive); and `CC(C)CSc1nc2c(c(=O)[nH]c(=O)n2C)n1CC(O)COc1cccc2ccccc12` (configuration not stated), with 68.7% (active). As for `O=C(Cn1c(=O)n2ncnc2c2c3c(sc21)CCCC3)c1ccccc1`, the cytotoxicity is -18.5% (inactive). `O=C1CC(O)(C(F)F)Oc2ccc3ccccc3c21` (configuration not stated): the cytotoxicity was -12.2% (inactive). Then `Cc1cccc(N=c2oc3cc(O)ccc3cc2C(N)=O)c1`, with 59.6% (active); and `COC(=O)c1ccc(Oc2ccc3nnc(C)n3n2)cc1`, with -7.1% (inactive); and `Oc1ccc2cccnc2c1`, with -7.4% (inactive). For the compound `COc1ccc(OC)c(Nc2cc(-c3ccccc3)nc(N)n2)c1`, the cytotoxicity is 68.5% (active). In the case of `O=C(CSc1nnc(-c2cc3ccccc3cc2O)n1Cc1ccco1)c1ccc(F)cc1`, the cytotoxicity is -5.2% (inactive).

`O=C(CCc1nc2ccccc2[nH]1)Nc1ccccc1`: the cytotoxicity is -8.6% (inactive). Next, `O=C(NCC(c1cccnc1)N1CCOCC1)c1cccs1` (configuration not stated): -33.1% (inactive); `Cn1c(=O)[nH]c(=O)c2c1ncn2CCN1CCCCC1`: -5.6% (inactive). Turning to `CC(NC(=O)NCC1CCCO1)(C(F)(F)F)C(F)(F)F` (configuration not stated), the cytotoxicity was -16% (inactive). Take `Cc1nc(-c2ccccc2)cc(N2CCCC2)n1`: the cytotoxicity was -14.7% (inactive). As to `c1ccc(-c2noc(CN3CCN(c4ccccc4)CC3)n2)cc1`, the cytotoxicity is -1.5% (inactive). Regarding `COC(=O)CN1C(=O)CC(C)(C)S(=O)c2ccccc21` (configuration not stated), the cytotoxicity is -9.1% (inactive). Then `COc1ccc(CCC(=O)NCc2ccco2)cc1`, with -5.5% (inactive). As to `O=C(Oc1ccc2c(c1)OCO2)c1cccs1`, the cytotoxicity was -3.4% (inactive). Consider `CCOc1ccc(-c2nnn(CC(=O)Nc3cc(OC)cc(OC)c3)n2)cc1OCC`, for which the cytotoxicity is 8% (inactive). On to `Cc1ccc(C)c(N2CCN(C(=O)c3ccc(CS(=O)(=O)c4ccccc4C)o3)CC2)c1`, for which the cytotoxicity is 55.6% (active).

Consider `CCn1c2ccccc2c2cc(/C=N/n3cnnc3)ccc21`, for which the cytotoxicity is 10.8% (inactive).

Consider `O=C1C(=C2CCCCC2)SC(=S)N1Cc1ccco1`, for which the cytotoxicity is 60.9% (active). Consider `Cc1c(C(=O)OC2CCCC2)[nH]c2c1C(=O)CC(c1ccco1)C2` (configuration not stated), for which the cytotoxicity is 79.3% (active). Next, `COc1ccccc1-c1nc(-c2ccncc2)no1`: 2.1% (inactive). As to `O=C(c1cc2sccc2n1Cc1ccccc1)N1CCc2ccccc21`, the cytotoxicity is 9.3% (inactive).

In the case of `O=C(c1cc(S(=O)(=O)N2CCOCC2)ccc1F)N1CCN(Cc2ccccc2)CC1`, the cytotoxicity is -2.7% (inactive). For the compound `CC1=NOC2(C1)N(C)c1ccccc1C2(C)C` (configuration not stated), the cytotoxicity is -10.1% (inactive). Turning to `Cn1cccc1C(=O)OCc1cc(Cl)cc2c1OCOC2`, the cytotoxicity is 1.1% (inactive). Take `COc1ccc(C(CC(=O)O)NC(=O)c2ccco2)cc1OC` (configuration not stated): the cytotoxicity was -6.5% (inactive).

`O=C(Oc1ccc2ccccc2c1)c1ccco1`: the cytotoxicity was 5% (inactive). For the compound `COC(=O)c1ccc(C)c(NC(=O)CN(c2ccc3c(c2)OCO3)S(C)(=O)=O)c1`, the cytotoxicity is -6.6% (inactive).

In the case of `CCNS(=O)(=O)c1ccc(NC(=O)c2ccccc2OCC)cc1`, the cytotoxicity is 10.2% (inactive). As for `Cc1cc(C(=O)NCCN2CCN(c3cccc(Cl)c3)CC2)n(-c2ccccc2)n1`, the cytotoxicity was 55.2% (active). Then `COc1ccc(-c2nsc3c(N4CCCC4)ncnc23)cc1`, with 7.9% (inactive); and `COc1cccc(CN(C)C(=O)c2ccc(S(=O)(=O)N3CCCC3)cc2)c1OC`, with -5.4% (inactive).

In the case of `COC(=O)c1nc2n(n1)C(c1ccc(OC)c(OC)c1OC)C1=C(CCCC1=O)N2` (configuration not stated), the cytotoxicity was 2.9% (inactive). For `COc1ccc(-c2oc3ncnc(NCCN4CCOCC4)c3c2-c2ccc(OC)cc2)cc1`, the cytotoxicity is 3.3% (inactive). Turning to `Cc1ccc2cc3c(nc2c1)N(Cc1ccco1)CC3`, the cytotoxicity was -15.5% (inactive).

As to `COc1ccccc1C1NC(=O)CS1` (configuration not stated), the cytotoxicity was -18.6% (inactive). Turning to `COc1ccc(CCNc2c(C)c(C)nc3ncnn23)cc1`, the cytotoxicity was 10% (inactive). For the compound `O=C(CSc1ccc2nnc(-c3ccccn3)n2n1)NCc1ccc2c(c1)OCO2`, the cytotoxicity was -15.3% (inactive). As for `CCCOC(=O)CSC1=C(C#N)C(c2ccc3c(c2)OCO3)CC(=O)N1` (configuration not stated), the cytotoxicity was 65.3% (active). Next, `FC(F)Oc1cccc2cccnc12`: -5.8% (inactive). Turning to `CC1Cc2cc(-c3csc(NC(=O)Cc4cccs4)n3)ccc2N1S(C)(=O)=O` (configuration not stated), the cytotoxicity was 56.2% (active).

With `O=C(Nc1cc(=O)c2ccccc2o1)N1CCCCC1`, the cytotoxicity is -24.9% (inactive). For `CN(Cc1cnn(C)c1)C(=O)c1cc2ccccc2oc1=O`, the cytotoxicity was -0.7% (inactive).

Consider `Nc1nc(F)nc2c1ncn2[C@@H]1O[C@H](CO)[C@@H](O)[C@@H]1O`, for which the cytotoxicity is 13.2% (inactive).

As to `Cc1[nH]nc2c1C1(CCN(Cc3ccccc3)CC1)C(C#N)=C(N)O2`, the cytotoxicity was -9.5% (inactive). Consider `COC(=O)Cc1cc(=O)[nH]c(Nc2nc3ccccc3o2)n1`, for which the cytotoxicity is 7.2% (inactive). Regarding `CCn1c(=O)c(C(=O)Nn2c(C)nc3ccccc3c2=O)c(O)c2ccccc21`, the cytotoxicity is 21.7% (inactive). On to `N#CC1=C2SCN(Cc3ccccc3)CN2C(=O)CC1c1cccs1` (configuration not stated), for which the cytotoxicity is -17.2% (inactive). On to `Cc1ccc(CCNC(=O)C2CCCN(S(=O)(=O)c3cnc[nH]3)C2)cc1` (configuration not stated), for which the cytotoxicity is -8.4% (inactive).

For `Cc1oc(-c2ccc(Cl)cc2)nc1CN1CCC(C(=O)N2CCN(Cc3ccccc3)CC2)CC1`, the cytotoxicity was 9.6% (inactive). For `O=c1[nH]c(CN2CCc3ccccc3C2)nc2ccccc12`, the cytotoxicity is 3.3% (inactive). Turning to `Cc1onc(-c2ccccc2)c1C(=O)Nc1ccccc1N1CCOCC1`, the cytotoxicity was 4.9% (inactive). In the case of `O=C(CCn1c(=O)oc2ccccc21)N1CCCCCC1`, the cytotoxicity is 10.9% (inactive). Next, `CCOC(=O)C1=C(CSc2nc(-c3ccncc3)ccc2C#N)OC(N)=C(C#N)C1c1cccnc1` (configuration not stated): 4% (inactive). Take `COc1cc(NS(=O)(=O)c2ccc(C)cc2)c2ncccc2c1`: the cytotoxicity is 57.2% (active).

As for `Cc1ccc(-n2c(=O)cc(N3CC(C)CC(C)C3)[nH]c2=O)cc1` (configuration not stated), the cytotoxicity is -15.2% (inactive). As for `O=C(CCNS(=O)(=O)c1cccc2nsnc12)N1CC(=O)N(CCc2ccccc2)C(=O)C1`, the cytotoxicity is -14.8% (inactive). With `O=C(Nc1ccc(Cc2ccncc2)cc1)C1CC1`, the cytotoxicity was -38.5% (inactive). In the case of `O=S(=O)(CCN1CCN(C(c2ccccc2)c2ccccc2)CC1)C(F)(F)F`, the cytotoxicity was -0.3% (inactive).

For the compound `CCOC(=O)c1[nH]c2ccc(F)cc2c1NC(=O)CN1CCc2cc(OC)c(OC)cc2C1`, the cytotoxicity is -3.8% (inactive). Next, `Cc1ccc(-c2nc3ccccc3o2)cc1NC(=O)c1ccc2c(c1)OCO2`: -10% (inactive); `COc1ccc(OC)c(C(O)c2coc3ccc(O)c(CN4CCOCC4)c23)c1` (configuration not stated): 1.7% (inactive). As to `O=S(=O)(NCc1ccco1)c1cccc2cccnc12`, the cytotoxicity is 15.9% (inactive). On to `CCOC(=O)N1CCN(C(=O)c2cc(-c3ccc(OCC)cc3)nc3ccccc23)CC1`, for which the cytotoxicity is 57.6% (active). Take `Cc1cccc2cc(COC(=O)c3cccnc3)c(=O)[nH]c12`: the cytotoxicity was 8.9% (inactive). Then `COc1ccc(Nc2nc(N)nc(CSc3n[nH]c(-c4ccccc4)n3)n2)cc1`, with -20.3% (inactive); and `CC(C)CC(=O)Nc1ccc(F)c(Cl)c1`, with -0.2% (inactive).

Take `O=C1CC(c2ccc(F)cc2)Cc2nc(N3CCN(c4ccccc4)CC3)ncc21` (configuration not stated): the cytotoxicity is 4.6% (inactive). With `CC(C)(C)SCCNS(=O)(=O)c1ccc(F)cc1`, the cytotoxicity was 5.7% (inactive). Consider `Cc1noc(C)c1C(=O)OCC(=O)c1c[nH]c2ccccc12`, for which the cytotoxicity was 4.1% (inactive). Next, `COc1ccc(C(=O)N2CCN(S(=O)(=O)c3ccc(C)cc3C)CC2)cc1OC`: 2.4% (inactive); `COc1cccc(CNC(=O)C2CCN(S(=O)(=O)N3CCCC3)CC2)c1`: -7.2% (inactive); `CCC(=O)Nc1cc(-c2nn(C)c(=O)c3ccccc23)ccc1N1CCCCC1`: 5.4% (inactive).
